Common to all, as to assay: protein-binding microarray (PBM); PBM: ~300 nM protein, 6 mM HEPES pH 7.8, 80 mM KCl, 0.5 mM EDTA, 0.5 mM EGTA, 6% glycerol, 35 ng/ul poly-dIdC, 1% milk, 1 h, room temperature; Ap Aiptasia and Nv Nematostella (sea anemones) / Co Capsaspora / Aq Amphimedon (sponge) / Dm Drosophila / Hu human; RHD is the Rel homology domain; high values mean tight binding
Conditions in all cases: dsDNA, one strand shown

One test deals with T1, GST-Ap-NF-kB RHD (Exaiptasia pallida (Aiptasia), UniProt A0A913YAJ5 2-422).
T1 sequence: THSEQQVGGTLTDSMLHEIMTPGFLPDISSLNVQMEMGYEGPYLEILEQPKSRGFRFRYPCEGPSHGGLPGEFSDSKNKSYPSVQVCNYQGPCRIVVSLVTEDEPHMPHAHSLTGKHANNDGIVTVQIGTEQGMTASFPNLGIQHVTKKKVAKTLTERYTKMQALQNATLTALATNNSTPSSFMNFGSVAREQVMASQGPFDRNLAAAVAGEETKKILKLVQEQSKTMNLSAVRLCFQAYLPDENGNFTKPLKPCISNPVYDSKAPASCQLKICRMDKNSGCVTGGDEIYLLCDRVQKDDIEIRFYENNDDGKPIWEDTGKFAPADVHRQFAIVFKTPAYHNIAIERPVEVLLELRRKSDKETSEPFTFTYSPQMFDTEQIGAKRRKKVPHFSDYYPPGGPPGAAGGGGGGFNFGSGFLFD

In test [1] the target is T2, GST-Nv-NF-kB (Cys allele) (Nematostella vectensis, UniProt E5G601 2-411).
T2 sequence: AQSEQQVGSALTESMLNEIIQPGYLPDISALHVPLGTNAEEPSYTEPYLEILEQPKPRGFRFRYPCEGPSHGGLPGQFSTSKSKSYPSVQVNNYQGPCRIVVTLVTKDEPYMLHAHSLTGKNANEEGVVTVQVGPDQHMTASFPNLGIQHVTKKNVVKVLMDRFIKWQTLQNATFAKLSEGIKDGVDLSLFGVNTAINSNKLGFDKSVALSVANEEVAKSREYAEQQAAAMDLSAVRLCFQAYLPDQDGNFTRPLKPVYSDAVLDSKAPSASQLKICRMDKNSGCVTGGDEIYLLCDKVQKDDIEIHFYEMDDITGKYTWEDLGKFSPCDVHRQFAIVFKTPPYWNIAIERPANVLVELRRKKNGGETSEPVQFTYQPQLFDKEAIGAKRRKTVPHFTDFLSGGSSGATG

In test [2] the target is T3, GST-Nv-NF-kB (Ser allele) (Nematostella vectensis, UniProt A7UNT2 2-411).
T3 sequence: T2 sequence with Q21R, C66S, S207N, E215Q, V217A, E225K, A268E, D399E

A further test concerns the target T4, GST-Co-NF-kB (Capsaspora owczarzaki, UniProt F1ARL5 200-546).
T4 sequence: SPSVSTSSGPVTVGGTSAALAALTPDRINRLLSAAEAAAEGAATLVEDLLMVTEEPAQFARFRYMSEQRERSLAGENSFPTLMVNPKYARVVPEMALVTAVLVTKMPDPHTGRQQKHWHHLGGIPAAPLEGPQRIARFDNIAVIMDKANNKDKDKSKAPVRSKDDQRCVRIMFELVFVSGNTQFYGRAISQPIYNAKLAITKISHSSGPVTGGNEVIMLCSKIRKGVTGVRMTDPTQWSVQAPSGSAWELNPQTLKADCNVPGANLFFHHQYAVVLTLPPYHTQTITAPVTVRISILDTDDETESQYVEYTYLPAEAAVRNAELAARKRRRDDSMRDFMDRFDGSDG

Another test addresses T5, GST-Dm-Relish (Drosophila melanogaster, UniProt Q94527 99-473).
T5 sequence: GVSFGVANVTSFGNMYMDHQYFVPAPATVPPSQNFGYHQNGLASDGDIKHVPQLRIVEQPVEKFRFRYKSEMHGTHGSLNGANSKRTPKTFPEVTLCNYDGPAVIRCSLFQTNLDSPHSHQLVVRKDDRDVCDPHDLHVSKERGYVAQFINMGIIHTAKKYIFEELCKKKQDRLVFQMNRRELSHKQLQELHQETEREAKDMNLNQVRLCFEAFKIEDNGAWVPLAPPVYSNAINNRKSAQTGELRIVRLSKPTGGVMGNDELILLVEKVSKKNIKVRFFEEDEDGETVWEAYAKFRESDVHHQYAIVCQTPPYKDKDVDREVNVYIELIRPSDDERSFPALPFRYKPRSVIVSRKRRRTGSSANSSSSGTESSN

The target in the next test is T6, GST-Aq-NF-kB (Amphimedon queenslandica, UniProt A9Y5G7 2-389).
T6 sequence: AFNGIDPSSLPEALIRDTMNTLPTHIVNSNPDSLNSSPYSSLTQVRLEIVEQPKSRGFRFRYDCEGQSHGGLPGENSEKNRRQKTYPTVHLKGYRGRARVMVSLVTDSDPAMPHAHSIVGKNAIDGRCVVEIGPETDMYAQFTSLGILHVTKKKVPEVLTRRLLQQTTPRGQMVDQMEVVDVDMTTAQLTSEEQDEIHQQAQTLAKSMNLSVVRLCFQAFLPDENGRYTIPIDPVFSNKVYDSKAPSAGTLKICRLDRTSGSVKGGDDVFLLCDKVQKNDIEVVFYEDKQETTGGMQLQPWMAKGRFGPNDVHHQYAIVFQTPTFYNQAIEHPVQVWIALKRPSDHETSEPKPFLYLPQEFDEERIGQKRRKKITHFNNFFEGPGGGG

For another test, the target named is GST-Hu-p50 (Homo sapiens, UniProt P19838 7-356).
Chain of GST-Hu-p50 (P19838 7-356): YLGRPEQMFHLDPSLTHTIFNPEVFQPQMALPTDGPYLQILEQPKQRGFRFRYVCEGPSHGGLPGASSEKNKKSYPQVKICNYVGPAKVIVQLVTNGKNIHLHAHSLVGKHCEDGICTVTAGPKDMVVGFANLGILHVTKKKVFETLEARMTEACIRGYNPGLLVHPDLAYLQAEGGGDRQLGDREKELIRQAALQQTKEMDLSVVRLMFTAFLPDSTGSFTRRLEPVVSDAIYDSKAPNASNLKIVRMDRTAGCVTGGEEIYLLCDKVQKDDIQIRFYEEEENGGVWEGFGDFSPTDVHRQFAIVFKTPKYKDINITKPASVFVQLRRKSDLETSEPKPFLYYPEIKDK

Positions count from the first letter of the chain named.

With “CCGATTAACATCAGGGAGTACCCTGATGTTAATCGGGTCTTGATTCGCTTGACGCTGCTG”, the binding signal came to 5.7 z-score in the test with GST-Ap-NF-kB RHD; 4.14 z-score in test [1]; 3.49 z-score in test [2]; 1.84 z-score in the test with GST-Co-NF-kB; 8.1 z-score in the test with GST-Dm-Relish; 6.66 z-score in the test with GST-Aq-NF-kB. This sequence gave a binding signal with GST-Hu-p50 of 3.38 z-score.
As for “CCGATTAACATCAGGAGTTCCCCTGATGTTAATCGGGTCTTGATTCGCTTGACGCTGCTG”, the binding signal in the test with GST-Ap-NF-kB RHD was 8.41 z-score; in test [1], 9.9 z-score; in test [2], 7.6 z-score; with GST-Co-NF-kB, 5.41 z-score; with GST-Dm-Relish it was 9.69 z-score; with GST-Aq-NF-kB it was 9.11 z-score. In the test with GST-Hu-p50, the binding signal came out at 6.51 z-score.
With “CCGATTAACATCATATTTCCCCATGATGTTAATCGGGTCTTGATTCGCTTGACGCTGCTG”, the binding signal with GST-Ap-NF-kB RHD was determined as 5.95 z-score; in test [1] it was 7.45 z-score; in test [2], 10.1 z-score; with GST-Co-NF-kB, 8.62 z-score; with GST-Dm-Relish, 2.89 z-score; with GST-Aq-NF-kB, 5.08 z-score. In addition, the binding signal in the test with GST-Hu-p50 worked out at 6.08 z-score.
As to “CCGATTAACATCATATGGGAAAATGATGTTAATCGGGTCTTGATTCGCTTGACGCTGCTG”, the binding signal in the test with GST-Ap-NF-kB RHD is 1.55 z-score; in test [1] it was 3.76 z-score; in test [2], 4.82 z-score; with GST-Co-NF-kB, 3.09 z-score; with GST-Dm-Relish, 1.12 z-score; with GST-Aq-NF-kB, 2.17 z-score. The binding signal with GST-Hu-p50 worked out at 2.72 z-score.
As for “CCGATTAACATCAATGTTCCCCCTGATGTTAATCGGGTCTTGATTCGCTTGACGCTGCTG”, the binding signal in the test with GST-Ap-NF-kB RHD is 6.95 z-score; in test [1] it was 6.49 z-score; in test [2], 7.58 z-score; with GST-Co-NF-kB it was 11 z-score; with GST-Dm-Relish it was 5.32 z-score; in the test with GST-Aq-NF-kB it was 6.17 z-score. The sequence also yielded a binding signal with GST-Hu-p50 of 5.74 z-score.
Take “CCGATTAACATCAAAATCCCAGGTGATGTTAATCGGGTCTTGATTCGCTTGACGCTGCTG”: the binding signal in the test with GST-Ap-NF-kB RHD came out at 2.06 z-score; in test [1], 1.42 z-score; in test [2], 1.85 z-score; with GST-Co-NF-kB it was 1.6 z-score; with GST-Dm-Relish, 5.57 z-score; with GST-Aq-NF-kB, 2.06 z-score. The sequence also registered a binding signal in the test with GST-Hu-p50 of 3.17 z-score.
With “CCGATTAACATCAGACTTTCCCATGATGTTAATCGGGTCTTGATTCGCTTGACGCTGCTG”, the binding signal with GST-Ap-NF-kB RHD amounted to 3 z-score; in test [1], 4.28 z-score; in test [2], 3.69 z-score; in the test with GST-Co-NF-kB, 2.74 z-score; with GST-Dm-Relish it was 1.53 z-score; in the test with GST-Aq-NF-kB it was 4.28 z-score. The sequence further yielded a binding signal with GST-Hu-p50 of 3.45 z-score.
Turning to “CCGATTAACATCAATAATTCCCCTGATGTTAATCGGGTCTTGATTCGCTTGACGCTGCTG”, the binding signal with GST-Ap-NF-kB RHD amounted to 8.52 z-score; in test [1], 10.6 z-score; in test [2] it was 11.8 z-score; with GST-Co-NF-kB it was 8.63 z-score; with GST-Dm-Relish, 7.98 z-score; in the test with GST-Aq-NF-kB, 7.59 z-score. The binding signal with GST-Hu-p50 worked out at 6.96 z-score.
Take “CCGATTAACATCAAGGATCCCCCTGATGTTAATCGGGTCTTGATTCGCTTGACGCTGCTG”: the binding signal amounted to 8.01 z-score with GST-Ap-NF-kB RHD; 6.51 z-score in test [1]; 6.9 z-score in test [2]; 5.03 z-score in the test with GST-Co-NF-kB; 8.82 z-score in the test with GST-Dm-Relish; 6.4 z-score with GST-Aq-NF-kB. This sequence also registered a binding signal with GST-Hu-p50 of 6.43 z-score.
Take “CCGATTAACATCAAAACTCCCCGTGATGTTAATCGGGTCTTGATTCGCTTGACGCTGCTG”: the binding signal with GST-Ap-NF-kB RHD came to 7.7 z-score; in test [1] it was 6.47 z-score; in test [2] it was 6.9 z-score; with GST-Co-NF-kB it was 5.87 z-score; in the test with GST-Dm-Relish, 7.5 z-score; in the test with GST-Aq-NF-kB, 6.24 z-score. In the test with GST-Hu-p50, this sequence came in with a binding signal of 5.74 z-score.
Consider “CCGATTAACATCAGGAATGCCCCTGATGTTAATCGGGTCTTGATTCGCTTGACGCTGCTG”, for which the binding signal in the test with GST-Ap-NF-kB RHD is 5.19 z-score; in test [1], 6.58 z-score; in test [2], 3.31 z-score; in the test with GST-Co-NF-kB, 1.64 z-score; with GST-Dm-Relish, 5.92 z-score; in the test with GST-Aq-NF-kB it was 7.72 z-score. In the test with GST-Hu-p50, this sequence gave a binding signal of 5.39 z-score.
For “CCGATTAACATCAAGTCTCCCCCTGATGTTAATCGGGTCTTGATTCGCTTGACGCTGCTG”, the binding signal in the test with GST-Ap-NF-kB RHD is 6.67 z-score; in test [1], 5.33 z-score; in test [2], 7.25 z-score; with GST-Co-NF-kB, 8.63 z-score; with GST-Dm-Relish, 2.82 z-score; with GST-Aq-NF-kB, 4.5 z-score. In the test with GST-Hu-p50, this sequence had a binding signal of 5.75 z-score.

These data come from article PMC5700166.
